# A selection: hits, their analogues and other compounds. The true share with any hit is near 27%.
# CYP2C19 act = human CYP2C19 activators, primary screen, biochemical, luminescence; Cytochrome P450 2C19 (Homo sapiens), P33261; 96,000 tested, under 10 active; AID 1025, 2008; recombinant CYP2C19, luciferin-H EGE luminescence; active compounds read high; 0 = fully inhibited enzyme, 1 = untreated enzyme; activation factor at 5 µM;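 active = activation factor of at least 2 at 5 µM in the primary screen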;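 note: 0 = wells with 2.5 mM tranylcypromine and 1 = vehicle-only wells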
# Target sequence (P33261 whole entry, looked up): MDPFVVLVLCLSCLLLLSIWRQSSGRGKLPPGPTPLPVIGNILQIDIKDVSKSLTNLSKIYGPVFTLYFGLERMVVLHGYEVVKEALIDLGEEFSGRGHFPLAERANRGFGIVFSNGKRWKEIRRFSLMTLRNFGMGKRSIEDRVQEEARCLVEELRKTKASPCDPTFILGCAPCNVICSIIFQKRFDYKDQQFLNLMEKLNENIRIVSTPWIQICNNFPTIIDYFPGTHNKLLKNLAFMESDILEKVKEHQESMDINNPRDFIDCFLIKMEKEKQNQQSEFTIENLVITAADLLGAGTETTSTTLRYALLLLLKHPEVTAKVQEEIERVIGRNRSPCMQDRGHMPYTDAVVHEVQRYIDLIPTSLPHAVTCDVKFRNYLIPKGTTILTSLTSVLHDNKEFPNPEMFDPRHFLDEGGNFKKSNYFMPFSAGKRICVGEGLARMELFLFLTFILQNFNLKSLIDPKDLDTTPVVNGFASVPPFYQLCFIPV
# Cav3 T inh = Cav3.2 calcium influx blockers – cell-based, Fluo-4 calcium fluorescence, FDSS, MLSMR library, primary screen; Voltage-dependent T-type calcium channel subunit alpha-1H (Homo sapiens), O95180; Cav3.2-expressing cells; active compounds read low; B-score at 10 µM; 100,000 tested, 4% active; AID 449739, 2010;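 active = single-dose well whose peak fluorescence ratio is a statistical outlier from its plate by either plate-standardised score or position-corrected B-score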
# CYP2C19 inhib = blockers of cytochrome P450 2C19 activity – biochemical, luminescence, ADME assay, primary screen | P33261 | CYP2C19 Supersomes, luciferin-H EGE luminescence, 30 min | inhibition, % at 5 µM | 96,000 tested, 21% active;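 active = CYP2C19 inhibition above a set limit at 5 µM in the primary screen, cut at about 50% in these data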;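 note: plate controls were negative control wells for no effect and 2.5 mM tranylcypromine positive control for full effect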
# CYP2C9 inhib = blockers of cytochrome P450 2C9 activity – biochemical, luminescence, ADME assay, primary screen. P11712. CYP2C9 Supersomes, luciferin-H conversion. inhibition, % at 5 µM. 96,000 tested, 20% active. AID 777, 2007;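 active = blocking of liver enzyme CYP2C9 beyond about 50% at 5 µM, limit read from the data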
# CYP2C9 activ = human CYP2C9 activators, primary screen, biochemical, luminescence; Cytochrome P450 2C9 (Homo sapiens), P11712; recombinant CYP2C9, luciferin-H conversion; active compounds read high; factor 1 = untreated enzyme, 0 = blocked; activation factor at 5 µM; 96,000 tested, 1.4% active;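 active = activation factor of 2 or more for CYP2C9 at a 5 µM dose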;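 note: 0 = sulfaphenazole-blocked wells and 1 = vehicle-only wells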
# * = called active by the depositor; nt = no result shown.
SMILES,CYP2C19 act,Cav3 T inh,CYP2C19 inhib,CYP2C9 inhib,CYP2C9 activ
O=C(NCc1cccnc1)c1ccc(CS(=O)(=O)c2ccc(Cl)cc2)o1,0,-0.18,100*,93*,0.1
COc1ccc(S(=O)(=O)Nc2ccc(S(=O)(=O)Nc3ccc(F)cc3)cc2)cc1C,nt,-6.8*,nt,nt,nt
CCCc1cc(C(=O)NC2CCCCC2)no1,0.6,-0.48,40,-29,1.3
COC(=O)c1ccc(CSc2nnc(C)s2)cc1,0.5,-0.38,49,20,0.8
CC(=O)N1CCCc2cc(S(=O)(=O)N(CC(C)C)CC(C)C)ccc21,0.9,-0.69,9,2,1
Cc1cc(C(=O)CSc2nnc(C3COc4ccccc4O3)n2C)c(C)n1-c1ccc(F)cc1 (centres undefined),0.5,-7.9*,49,50*,0.5
CC(C)(C)NC(NC(=O)Cc1ccccc1)C(Cl)(Cl)Cl (centres undefined),0.3,-1.2,70*,5,0.9
CCOC(=O)CSCC(=O)Nc1c(C(=O)C2CC2)oc2ccccc12,nt,-4.7*,nt,nt,nt
COc1ccc2occ(C(=O)c3cccs3)c2c1,0.2,-1.6,75*,53*,0.5
CC1CCN(CC(=O)Nc2sc3c(c2C#N)CCC3)CC1,0.6,0.33,43,56*,0.4
CC(C)(O)C#Cc1ccc(C(=O)NCc2cccs2)s1,1.1,-0.51,-8,6,0.9
O=C(NN1C(=O)C2C3C=CC(C4CC34)C2C1=O)c1ccc(Cl)cc1Cl (centres undefined),1,1.1,2,-14,1.1
CCC1CCCCN1S(=O)(=O)c1ccc(C(=O)Nc2nnc(-c3cccs3)o2)cc1 (centres undefined),nt,-8.5*,nt,nt,nt
Cc1ccccc1C(=O)NNC(=S)NC(=O)COc1ccccc1,0.4,-3.3,55*,89*,0.1
CC(C)(C)N1OC2CC1c1nc3ccccc3n1C2 (centres undefined),nt,0.0032,nt,nt,nt
COc1ccc(C2C(=O)N(CCc3ccccc3)CC(=O)N2C2CCCCC2)cc1 (centres undefined),0.9,-1.2,14,30,0.7
Cc1cccc(OCC(=O)NC(=S)Nc2ccc(S(=O)(=O)NC3CCCCC3)cc2)c1,0.7,-0.77,29,93*,0.1
COCCN1C(=O)c2ccccc2C(C(=O)N2CCN(c3ccccc3)CC2)C1c1ccc(F)cc1 (centres undefined),0.8,-0.56,18,71*,0.3
Cc1nc2cc(-c3ccc(Cl)cc3)nn2c(C)c1CCC(=O)NCc1ccco1,0.2,0.097,79*,20,0.8
Cc1nn(CC2CCCCC2)c(N)c1-c1ccccc1,0,-1.5,98*,92*,0.1
CCc1ccc2oc(=O)cc(CN3CCC(C)CC3)c2c1,0.7,nt,25,26,0.7
CC(NC(=O)COc1cccc(Br)c1)C(=O)O (centres undefined),1,nt,-3,1,1
COc1ccc(N2C(=O)CC(S/C(N)=N/N=C(\C)c3cccs3)C2=O)cc1 (centres undefined),0.8,-3.7,21,44,0.6
Cc1ccc2nc(NC(=O)CCNS(=O)(=O)c3cccs3)sc2c1,0.5,-1.8,49,28,0.7
O=C(CSc1nc2ccsc2c(=O)n1NC(=O)c1ccccc1)NCc1ccco1,0.4,0.046,60*,64*,0.4
SMILES,CYP2C19 act,Cav3 T inh,CYP2C19 inhib,CYP2C9 inhib,CYP2C9 activ
O=C(CSc1nc2ccccc2o1)NCCOc1ccccc1,0.1,-1.5,89*,68*,0.3
O=C(COc1ncnc2scc(-c3ccc(F)cc3)c12)NCc1ccco1,0.6,-0.59,42,-13,1.1
COc1ccc(C(=O)Nc2ccccc2NC(=O)c2ccco2)cc1OC,1,-1.3,-4,21,0.8
CCOc1cc(C2C(C(=O)OCC(C)C)=C(C)N=C3SCCC(=O)N32)ccc1OC(C)=O (centres undefined),0.5,-2.7,52*,40,0.6
Oc1ccc(C(c2nnnn2C2CCCC2)N2CCc3ccccc3C2)cc1 (centres undefined),0.1,-6.9*,94*,81*,0.2
Cc1c(C#N)sc2nc(-c3ccccc3)nc(N3CCCC3)c12,1.1,-0.0058,-10,28,0.7
O=C(CSc1nnc(-c2cccs2)o1)N1CCCc2ccccc21,0.2,-1,77*,32,0.7
COc1ccc(-c2cc(C(F)(F)F)nc(-n3cc(Cl)cn3)n2)cc1,0.8,-0.021,17,36,0.6
CCOC(=O)N1CCN(C(=O)CCNS(=O)(=O)c2cc(Br)cnc2N)CC1,0.9,-0.069,7,-11,1.1
C=CCn1c(CCCNC(=O)C(C)(C)C)nc2ccccc21,0.9,-0.1,9,3,1
O=C(NCCc1ccccc1F)[C@@H]1CSC2c3ccccc3C(=O)N21 (some centres undefined),0.9,-8.2*,14,30,0.7
CC(C)(C)c1cc(CN2CCC(O)CC2)cc(C(C)(C)C)c1O,0.9,-0.77,8,14,0.9
CCNc1nc(Oc2ccc(Cl)cc2Cl)cc(C(F)(F)F)n1,1.1,0.093,-5,63*,0.4
CCCc1nnc(NC(=O)CCC(=O)N2CCCCC2CC)s1 (centres undefined),0.9,0.65,10,-10,1.1
NC1=NC(=O)/C(=C\c2cccs2)S1,1,0.93,-5,-18,1.2
Cc1oc(-c2ccc(Cl)cc2)nc1CN1CCC(C(=O)N2CCc3ccccc3C2)CC1,0.1,nt,90*,15,0.8
Cc1nc(SCC(=O)Nc2c(C)n(C)n(-c3ccccc3)c2=O)[nH]c(=O)c1C,nt,-0.45,nt,nt,nt
COc1c(F)c(F)c(C(=O)Nc2cccc(Cl)c2N2CCOCC2)c(F)c1F,1.1,nt,-12,-14,1.1
Cn1nnnc1SCC(=O)N1CCOCC1,nt,0.043,nt,nt,nt
COCC(=O)Nc1c(C(=O)Nc2cccc(OC)c2)oc2ccccc12,0.9,-0.79,11,64*,0.4
COc1cc(NC(=O)Cc2c(C(=O)O)[nH]c3ccccc23)cc(OC)c1OC,0.8,-0.3,20,23,0.8
COc1ccccc1OCc1nc(C#N)c(NCc2ccco2)o1,0.3,-0.94,74*,80*,0.2
CC1CN(S(=O)(=O)c2cccc(C(=O)NCCCn3ccnc3)c2)CC(C)O1 (centres undefined),0.9,0.56,9,63*,0.4

# Source: PubChem BioAssay (several laboratories)
